Our source for the growth values is PubChem BioAssay (NCI).

Compounds without any hit were thinned out: in the full panel of roughly 83,000, 20% have a hit.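 Each cell line was grown in a 96-well plate and treated with one concentration of compound for 48 hours. Values below 10 were considered active.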 A number with no mark means an inactive call. Active and inactive are the calls of the source.

This experiment has as its system HL-60(TB) leukemia. Put plainly: NCI-60 one-dose screen, 48 h (100 = growth as untreated, 0 = no growth, -100 = all killed). The following applies: 10 µM unless noted.
Regarding `CCCCCCCCN(CCCCCCCC)C(=O)CCl`, the growth is 105%.

Turning to `Cc1ccc(C(=O)/C(=C\c2ccc([N+](=O)[O-])cc2)S(=O)Cc2ccc(F)cc2)cc1` (stereo unspecified), the growth is -7.36% (active).

Consider `CCOC(=O)c1c(C)nc2c(c1N)/C(=C/c1ccc(OC)cc1)C(=O)N2Cc1ccccc1`, for which the growth was 45.8%.

In the case of `CCOC(=O)/C=C/c1ccc([N+](=O)[O-])o1`, the growth was -4.64% (active).

Consider `CS(=O)(=O)c1ccc(-c2nc3ccccc3n2CC(=O)N/N=C/c2ccccc2)cc1`, for which the growth is 141%.

Turning to `CCSc1nnc(Nc2ccc(C(C)C)cc2)s1`, the growth was 48.8%.

As for `O=C(NCc1ccc(F)cc1)C1CN(c2ccc(Cl)cc2)N(c2ccc(Cl)cc2)C1=O` (stereo unspecified), the growth is 43.6%.

Regarding `COc1ccc(-c2nc(/C=C3\C(=O)N(C)c4ccccc43)c3ccccn23)cc1`, the growth is 41.1%.

For the compound `O=S(=O)(O)CCI`, the growth is 99.5%.

Regarding `Fc1ccc(CNc2c3ccccc3nc3ccccc23)cc1F`, the growth is 34.5%.

For `O=C1/C(=C/N2N=C(c3ccc(Cl)cc3)CC2c2ccccc2O)SC(=S)N1c1cccc(C(F)(F)F)c1` (stereo unspecified), the growth was 52.2%.

Consider `CC1(C)CCC[C@]23C(=O)O[C@](O)(C(=O)C4=C[C@@](C)(/C=C/CCCc5ccc6ccc7cccc8ccc5c6c78)CC[C@@]42O)[C@@H]13`, for which the growth is -18.3% (active).

For the compound `c1cc[n+](Cc2ccnc3ccccc23)cc1`, the growth is 84.7%.

As for `Nc1ccc(Cl)c(S(=O)(=O)O)c1`, the growth was 90.5%.

Turning to `Cn1cc(-c2ccc3c(c2)ncn3-c2ccc(CC(=O)Nc3cc(C(C)(C)C)on3)cc2)cn1`, the growth is 67.4%.

In the case of `Cn1c(=O)c2[nH]c(SC/C(=N/O)c3ccc(Br)cc3)nc2n(C)c1=O`, the growth was 99.5%.

For `Oc1ccccc1/C=N/N1CCCCCC1`, the growth is 86.7%.

For `CCCCOc1c(N)cc(Cl)cc1C(=O)OCCN(CC)CC`, the growth is 51%.

With `CCN(CC)c1ccc(/C=N/NC(=O)c2ccccc2Nc2ccnc(C(F)(F)F)c2)c(O)c1`, the growth is 60%.

Consider `Cc1ccc(C(=O)N2C/C(=C/c3ccc(F)cc3)C(=O)/C(=C/c3ccc(F)cc3)C2)cc1`, for which the growth was 81.6%.

In the case of `Cn1cc(-c2csc(-c3cn(CCO)c4ccc(F)cc34)n2)c2cccnc21`, the growth was 50.2%.

In the case of `O=C(O)COc1c(Cl)cc([N+](=O)[O-])cc1Cl`, the growth was 87.1%.

In the case of `Nc1c(C(=O)Nc2ccccc2F)sc2nc3c(cc12)CCCC3`, the growth was 15.5%.

As to `O=C(CSc1nc2ccc([N+](=O)[O-])cc2[nH]1)Nc1cccc(Cl)c1`, the growth is 16.9%.

`COc1ccccc1N1CCCSC1=Nc1ccccc1`: the growth is 50.1%.

In the case of `CC(C)OCC1CO1` (stereo unspecified), the growth is 103%.
